Drawing on PubChem BioAssay (EPA / NIEHS), this text covers outcome and AC50 for 3 compounds.

Holding throughout (settings): mRNA level, 48 h; actives raise or lower the signal
Read-out in assay [1]: Intercellular Adhesion Molecule 1 (ICAM1), ICAM1 (gene 3383)
Briefly: LTEA_HepaRG_ICAM1: Life Technologies and Expression Analysis (LTEA) Assay for Intercellular Adhesion Molecule 1 (ICAM1) using HepaRG (AID 2283507). A digest of the protocol:
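Differentiated human HepaRG cells in serum-free induction medium exposed 48 h in duplicate to 8 half-log concentrations (top 100 uM, 0.5% DMSO). ICAM1 mRNA quantified by TaqMan qRT-PCR, normalized to ACTB, GAPDH and POLR2A; bidirectional fitting versus DMSO.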

Read-out in assay [2]: Insulin-like growth factor-binding protein 1 (IGFBP1), IGFBP1 (gene 3484)
Kind of assay: LTEA_HepaRG_IGFBP1: Life Technologies and Expression Analysis (LTEA) Assay for Insulin-like growth factor-binding protein 1 (IGFBP1) using HepaRG (AID 2283508). A digest of the protocol:
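HepaRG cells, plated 48 h then switched to serum-free induction medium, exposed in duplicate for 48 h to 8-point half-log series from 100 uM in 0.5% DMSO. mRNA measured by qRT-PCR, normalized to ACTB/GAPDH/POLR2A; bidirectional fit versus DMSO.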

Read-out in assay [3]: Interleukin 6 (IL6), IL6 (gene 3569)
Kind of assay: LTEA_HepaRG_IL6: Life Technologies and Expression Analysis (LTEA) Assay for Interleukin 6 (IL6) using HepaRG (AID 2283509). In short, it runs like this:
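HepaRG cells exposed in duplicate for 48 h to eight half-log concentrations, top 100 uM, in 0.5% DMSO serum-free induction medium. mRNA measured by qRT-PCR, normalized to ACTB, GAPDH and POLR2A. Bidirectional fit versus DMSO.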

Read-out in assay [4]: Interleukin 6 Receptor (IL6R), IL6R (gene 3570)
Briefly: LTEA_HepaRG_IL6R: Life Technologies and Expression Analysis (LTEA) Assay for Interleukin 6 Receptor (IL6R) using HepaRG (AID 2283510).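 On AC50: TaqMan qRT-PCR signal normalized to ACTB GAPDH and POLR2A housekeeping genes.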 A digest of the protocol:
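Differentiated HepaRG cells, plated 48 h, then exposed in duplicate for 48 h in serum-free induction medium to 8 half-log concentrations (top 100 uM, 0.5% DMSO). IL6R mRNA measured by TaqMan qRT-PCR, normalized to ACTB/GAPDH/POLR2A; bidirectional fit vs DMSO.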

Read-out in assay [5]: Potassium channel subfamily K member 1 (KCNK1), KCNK1 (gene 3775)
Kind of assay: LTEA_HepaRG_KCNK1: Life Technologies and Expression Analysis (LTEA) Assay for Potassium channel subfamily K member 1 (KCNK1) using HepaRG (AID 2283511). A digest of the protocol:
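Differentiated HepaRG cells, 48 h exposure in serum-free induction medium with 0.5% DMSO; 8 concentrations, half-log from 100 uM, duplicate. KCNK1 mRNA by qRT-PCR, normalized to ACTB, GAPDH, POLR2A; bidirectional fit vs DMSO.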

Read-out in assay [6]: Keratin 19 (KRT19), KRT19 (gene 3880)
Kind of assay: LTEA_HepaRG_KRT19: Life Technologies and Expression Analysis (LTEA) Assay for Keratin 19 (KRT19) using HepaRG (AID 2283512). In short, it runs like this:
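Differentiated HepaRG cells in serum-free induction medium, exposed 48 h in duplicate to 8 half-log concentrations up to 100 uM in 0.5% DMSO. KRT19 mRNA by qRT-PCR, normalized to ACTB, GAPDH, POLR2A; bidirectional fit vs DMSO.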

Read-out in assay [7]: JUN Transcription Factor, JUN (gene 3725)
Briefly: LTEA_HepaRG_JUN: Life Technologies and Expression Analysis (LTEA) Assay for JUN Transcription Factor using HepaRG (AID 2283513). In short, it runs like this:
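HepaRG cells, 48 h post-plating, exposed 48 h in serum-free induction medium to 8-point half-log series (top 100 uM, 0.5% DMSO), duplicate; mRNA by qRT-PCR (TaqMan, Fluidigm), normalized to ACTB/GAPDH/POLR2A; bidirectional fit vs DMSO.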

Read-out in assay [8]: Lipase C (LIPC), LIPC (gene 3990)
Briefly: LTEA_HepaRG_LIPC: Life Technologies and Expression Analysis (LTEA) Assay for Lipase C (LIPC) using HepaRG (AID 2283514). In short, it runs like this: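 HepaRG cells, 48 h after plating, treated in duplicate for 48 h in serum-free induction medium over 8 half-log concentrations from 100 uM, 0.5% DMSO. LIPC mRNA by TaqMan qRT-PCR normalized to ACTB/GAPDH/POLR2A; bidirectional fit versus DMSO.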

Read-out in assay [9]: Lipoprotein lipase (LPL), LPL (gene 4023)
Kind of assay: LTEA_HepaRG_LPL: Life Technologies and Expression Analysis (LTEA) Assay for Lipoprotein lipase (LPL) using HepaRG (AID 2283515). In short, it runs like this:
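Differentiated HepaRG cells, plated 48 h, then exposed 48 h in serum-free induction medium to 8 concentrations (top 100 uM, half-log steps) in 0.5% DMSO, duplicate. LPL mRNA measured by qRT-PCR, normalized to ACTB, GAPDH and POLR2A.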

Read-out in assay [10]: MicroRNA 122 (MIR122), gene 406906
Kind of assay: LTEA_HepaRG_MIR122: Life Technologies and Expression Analysis (LTEA) Assay for MicroRNA 122 (MIR122) using HepaRG (AID 2283516). Further: the transcript read is the microRNA miR-122. In short, it runs like this: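 Differentiated human HepaRG cells in serum-free induction medium exposed 48 h to 8 half-log concentrations from 100 uM in 0.5% DMSO, duplicate. MIR122 quantified by Fluidigm TaqMan qRT-PCR, normalised to ACTB, GAPDH, POLR2A; fold change fitted bidirectionally versus DMSO.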

Read-out in assay [11]: matrix metalloproteinase-10 (MMP10), MMP10 (gene 4319)
Kind of assay: LTEA_HepaRG_MMP10: Life Technologies and Expression Analysis (LTEA) Assay for matrix metalloproteinase-10 (MMP10) using HepaRG (AID 2283517). A digest of the protocol:
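Differentiated HepaRG cells in serum-free induction medium exposed 48 h in duplicate to 8-point half-log series up to 100 uM in 0.5% DMSO. mRNA quantified by qRT-PCR, normalised to ACTB, GAPDH, POLR2A; bidirectional fit versus DMSO.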

Read-out in assay [12]: Paternally Expressed 10 (PEG10), PEG10 (gene 23089)
Kind of assay: LTEA_HepaRG_PEG10: Life Technologies and Expression Analysis (LTEA) Assay for Paternally Expressed 10 (PEG10) using HepaRG (AID 2283520). In short, it runs like this: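 Differentiated HepaRG cells exposed 48 h in serum-free induction medium to eight half-log concentrations topping at 100 uM, 0.5% DMSO, in duplicate. PEG10 mRNA quantified by TaqMan qRT-PCR, normalized to ACTB, GAPDH and POLR2A; bidirectional fit versus DMSO.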

Read-out in assay [13]: Nuclear factor NF-kappa-B p105 subunit (Homo sapiens) (UniProt P19838)
Briefly: LTEA_HepaRG_NFKB1: Life Technologies and Expression Analysis (LTEA) Assay for Nuclear Factor Kappa B Subunit 1 (NFKB1) using HepaRG (AID 2283521).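 Further: TaqMan qRT-PCR transcript normalised to ACTB GAPDH and POLR2A housekeeping genes.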 A digest of the protocol: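 NFKB1 transcript was measured by TaqMan qRT-PCR on Fluidigm arrays, normalised to three housekeeping genes and fitted in both directions against 0.5% DMSO. HepaRG cells were dosed in duplicate for 48 h in serum-free induction medium, eight half-log steps from 100 uM.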

Read-out in assay [14]: Protein phosphatase 2A (PPP2R4), PTPA (gene 5524)
Kind of assay: LTEA_HepaRG_PPP2R4: Life Technologies and Expression Analysis (LTEA) Assay for Protein phosphatase 2A (PPP2R4) using HepaRG (AID 2283522). In short, it runs like this:
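Differentiated human HepaRG cells in serum-free induction medium were exposed 48 h to 8 concentrations (top 100 µM, half-log steps, duplicate) in 0.5% DMSO. PPP2R4 mRNA was measured by TaqMan qRT-PCR, normalised to ACTB, GAPDH and POLR2A, and fitted bidirectionally versus DMSO.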

Read-out in assay [15]: Phosphatase and tensin (PTEN), PTEN (gene 5728)
Briefly: LTEA_HepaRG_PTEN: Life Technologies and Expression Analysis (LTEA) Assay for Phosphatase and tensin (PTEN) using HepaRG (AID 2283523). In short, it runs like this:
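HepaRG cells, 48 h after plating, exposed in duplicate for 48 h in serum-free induction medium to 8 half-log concentrations up to 100 uM (0.5% DMSO). PTEN mRNA by qRT-PCR, normalized to ACTB, GAPDH, POLR2A; bidirectional fit versus DMSO.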

Read-out in assay [16]: solute carrier (SLC22A1), SLC22A1 (gene 6580)
Kind of assay: LTEA_HepaRG_SLC22A1: Life Technologies and Expression Analysis (LTEA) Assay for solute carrier (SLC22A1) using HepaRG (AID 2283524). In short, it runs like this: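 Differentiated human HepaRG cells in serum-free induction medium, exposed 48 h in duplicate to 8-point half-log series from 100 µM top in 0.5% DMSO. SLC22A1 mRNA by TaqMan qRT-PCR normalized to ACTB, GAPDH, POLR2A; bidirectional fit versus DMSO.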

Read-out in assay [17]: Pyruvate Dehydrogenase Kinase 4 (PDK4), PDK4 (gene 5166)
Briefly: LTEA_HepaRG_PDK4: Life Technologies and Expression Analysis (LTEA) Assay for Pyruvate Dehydrogenase Kinase 4 (PDK4) using HepaRG (AID 2283525). In short, it runs like this: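 HepaRG cells plated 48 h, then switched to serum-free induction medium and exposed in duplicate for 48 h to 8 half-log concentrations from 100 uM in 0.5% DMSO. PDK4 mRNA measured by qRT-PCR, normalized to ACTB, GAPDH and POLR2A; bidirectional fit versus DMSO.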

Read-out in assay [18]: matrix metalloproteinase-3 (MMP3), MMP3 (gene 4314)
Briefly: LTEA_HepaRG_MMP3: Life Technologies and Expression Analysis (LTEA) Assay for matrix metalloproteinase-3 (MMP3) using HepaRG (AID 2283519). A digest of the protocol: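 HepaRG cells (~100,000/well) in serum-free induction medium were dosed in duplicate for 48 h with an 8-point half-log series from 100 uM, 0.5% DMSO. MMP3 mRNA was quantified by Fluidigm TaqMan qRT-PCR, normalized to three housekeeping genes.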

Read-out in another assay: MYC, MYC (gene 4609)
Kind of assay: LTEA_HepaRG_MYC: Life Technologies and Expression Analysis (LTEA) Assay for MYC using HepaRG (AID 2283518). A digest of the protocol: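 Differentiated HepaRG cells exposed 48 h in serum-free induction medium to 8 concentrations (top 100 uM, half-log steps; 0.5% DMSO), duplicate. MYC mRNA measured by Fluidigm qRT-PCR, normalized to ACTB, GAPDH, POLR2A; bidirectional fit versus DMSO.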

Calls of active or inactive are those of the source. How the source made its calls: active means hit-call score of the fitted dose curve at least 0.9, where 1 is the maximum; inactive means score below 0.9.

Nuclear factor NF-kappa-B p105 subunit (Homo sapiens), sequence (P19838 whole entry, looked up): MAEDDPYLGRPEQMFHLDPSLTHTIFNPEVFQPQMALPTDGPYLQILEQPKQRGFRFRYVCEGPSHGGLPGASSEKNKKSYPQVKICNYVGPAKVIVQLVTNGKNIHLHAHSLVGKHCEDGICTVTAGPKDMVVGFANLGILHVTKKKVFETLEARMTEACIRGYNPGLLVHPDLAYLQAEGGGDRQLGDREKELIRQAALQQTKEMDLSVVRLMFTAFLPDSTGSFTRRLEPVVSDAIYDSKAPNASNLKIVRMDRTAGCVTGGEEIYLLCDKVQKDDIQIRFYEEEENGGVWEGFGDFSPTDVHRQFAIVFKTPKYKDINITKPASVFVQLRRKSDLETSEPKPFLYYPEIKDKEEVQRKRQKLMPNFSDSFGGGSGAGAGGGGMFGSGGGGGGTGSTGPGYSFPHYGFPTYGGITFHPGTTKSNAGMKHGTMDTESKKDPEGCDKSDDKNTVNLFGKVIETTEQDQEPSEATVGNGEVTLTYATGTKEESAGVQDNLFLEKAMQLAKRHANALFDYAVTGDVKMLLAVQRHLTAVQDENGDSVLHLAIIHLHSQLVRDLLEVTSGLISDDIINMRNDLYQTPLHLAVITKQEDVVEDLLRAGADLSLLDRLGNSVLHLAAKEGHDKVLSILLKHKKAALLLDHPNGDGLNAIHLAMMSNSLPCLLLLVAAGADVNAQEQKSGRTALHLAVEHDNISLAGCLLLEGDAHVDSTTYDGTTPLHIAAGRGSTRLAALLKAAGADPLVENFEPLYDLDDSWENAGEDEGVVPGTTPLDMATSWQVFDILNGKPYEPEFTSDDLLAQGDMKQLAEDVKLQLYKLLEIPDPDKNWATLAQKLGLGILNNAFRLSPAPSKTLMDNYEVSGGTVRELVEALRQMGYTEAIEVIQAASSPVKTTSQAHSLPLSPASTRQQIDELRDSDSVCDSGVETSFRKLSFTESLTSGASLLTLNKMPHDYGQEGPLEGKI

As for `Clc1cc(Cl)c2c(c1)N=C1CCCCCN1C2`, the compound was classed as inactive in assay [1], in assay [3], in assay [4], in assay [5], in assay [6] and in [7]. The compound was called inactive in assay [8], in [9], in [10], in assay [11], in assay [12] and in assay [13]. The compound was classed as inactive in [14], in [15] and in [16]. Also, the AC50 was 15.5 µM (active) in [2] and 12.6 µM (active) in assay [17].
Regarding `OCCO`, the result in assay [1], in assay [2], in assay [3], in assay [4], in assay [5] and in [7] was inactive. In addition, the compound was classed as inactive in assay [8], in assay [9], in [10], in [11], in assay [18] and in [12]. Also, the result in assay [13], in [14], in [15], in assay [16] and in [17] was inactive.
As to `NCc1cccc(C2CCN(C(=O)c3ccc(C#Cc4ccccc4F)o3)CC2)c1`, the outcome in assay [1], in [2], in assay [3], in assay [5], in [7] and in assay [9] was inactive. Also, the outcome was “inactive” in assay [11]; “inactive” with MYC, MYC (gene 4609); “inactive” in assay [13]; “inactive” in [14]; “inactive” in assay [15]. The AC50 in [4] is 82.5 µM (active); in assay [8] it was 76.6 µM (active); in [10] it was 97.8 µM (active); in assay [12], 24.7 µM (active); in assay [16], 92.6 µM (active); in assay [17] it was 64.9 µM (active).
